In PubChem BioAssay (NCI):
“And” between values parts separate entries of the source, which are not always exact repeats. Equal values may be shown once. The panel holds about 83,000 compounds, 20% with a hit somewhere; the sample as a whole holds those more often.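 Treatment: one concentration, 48 hours, 96-well format. Scoring: percent growth, with anything below 10 considered active.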 The source made the active and inactive calls.

The compounds below were run on UACC-62 melanoma (assay: NCI-60 one-dose screen, 48 h (100 = growth as untreated, 0 = no growth, -100 = all killed)). Settings: 10 µM unless noted.

SMILES | growth
CCC1OC2(C)CC(C#N)(C#N)C1(C#N)C(=N)O2 (stereo not given) | 34.6% [100 µM] (inactive)
Cc1ccc2c(sc(-c3ccc4c(c3)sc(-c3ccc5c(c3)sc(-c3ccc(N(C)C)cc3)[n+]5C)[n+]4C)[n+]2C)c1S(=O)(=O)O (tested in a mixture with another compound) | 48.6% [100 µM] (inactive) and 10.5% [100 µM] (inactive)
Fc1ccc(Nc2nc(Cl)c3[nH]cnc3n2)cc1Cl | 68% [100 µM] (inactive) and 34.7% [100 µM] (inactive)
Cc1ccc(OC2CC(n3cnc4ncnc(Cl)c43)OC2Oc2ccc(C)cc2)cc1 (stereo not given) | 11.7% [100 µM] (inactive) and -100% [100 µM] (active)
CCO/C=N\C1=C(C#N)SC2=N/C(=C\c3ccc(OC)cc3)C(=O)N21 | 71.9% [100 µM] (inactive) and 70.7% [100 µM] (inactive)
Cc1ccc(F)cc1NC(=O)O/N=C(\Cl)C(C)C | 82.6% [100 µM] (inactive) and 60.7% [100 µM] (inactive)
COc1c(O)ccc(C2=Cc3ccc(O)cc3OC2)c1OC | -72.2% [100 µM] (active) and -24.7% [100 µM] (active)
C/C(=C\COc1cc(O)c2c(c1)C(=O)c1cc(C)cc(O)c1C2=O)CCC1OC1(C)C (stereo not given) | 41.3% [100 µM] (inactive) and 6.17% [100 µM] (active)
C=CCNC1=C2C[C@@H](C)C[C@@H](OC)[C@@H](OC(=O)CCCN)[C@H](C)/C=C(\C)[C@@H](OC(N)=O)[C@H](OC)/C=C\C=C(/C)C(=O)NC(=CC1=O)C2=O | -57.7% [100 µM] (active) and -64.4% [100 µM] (active)
Cc1ccc(/C=N/Nc2nncc3ccccc23)s1 | 6.4% [100 µM] (active) and 1.47% [100 µM] (active)
Cc1ccc(NC(=O)/C(Cc2cc(=O)oc3cc(O)ccc23)=N\NC(C)(C)C)cc1C | 87.9% [100 µM] (inactive) and 92.2% [100 µM] (inactive)
C=C1C2CCC3C4(C)CCCC(C)(C(=O)O)C4CCC3(C2)C1OC(=O)/C(C)=C/C (stereo not given) | -47.9% [100 µM] (active) and 42.1% [100 µM] (inactive)
C=C1C(=O)OC2CC(C)C3(O)CCC(=O)C3(C)CC12 (stereo not given) | 9.02% [100 µM] (active) and 6.55% [100 µM] (active)
CCCCCCCCCCCCC/C=C/[C@H]1[C@@H](C(=O)OC)N1S(=O)c1ccc(C)cc1 (stereo not given in full) | 64.8% [100 µM] (inactive) and 3.51% [100 µM] (active)
Clc1ccc(C2NN=C3c4ccccc4OCC32)cc1 (stereo not given) | 4.4% [100 µM] (active) and -69.2% [100 µM] (active)
CCOC(=O)C(=O)C(CCC(=O)c1ccc2ccccc2c1O)C(=O)OCC (stereo not given) | 85.4% [100 µM] (inactive) and 81.5% [100 µM] (inactive)
N#CC1(C#N)C2CCCCC23OC(=N)C1(C#N)C(c1ccccc1)O3 (stereo not given) | -40.1% [100 µM] (active)
CC1CC(=O)N(N(C)C)C2(C#N)C(=O)N=C(N)C12C#N (stereo not given) | -84.2% [100 µM] (active) and -92.9% [100 µM] (active)
COc1ccc(C)cc1NC(=S)C#N | 74.4% [100 µM] (inactive) and 31.4% [100 µM] (inactive)
COC(=O)C(Cc1nc2ccccc2[nH]c1=O)C(=O)C(=O)Nc1cc(C(F)(F)F)ccc1Cl (stereo not given) | -87.8% [100 µM] (active) and -39.4% [100 µM] (active)
C=C(C)C(=O)OC1CC2(C)OC(=CC2=O)C(C)CC2OC(=O)C(=C)C12 (stereo not given) | -97% [100 µM] (active)
COC(=O)C1CCC(=O)N1CN(C(C)=O)c1cccc(O)c1 (stereo not given) | 74.6% [100 µM] (inactive) and 102% [100 µM] (inactive)
OCc1ccccc1OC1OC(CO)C(O)C(O)C1O (stereo not given) | 85.4% [100 µM] (inactive) and 95.9% [100 µM] (inactive)
NC1N=C(c2ccc(Cl)cc2)C2=C(N1)c1ccccc1CC2 (stereo not given) | 36.7% [100 µM] (inactive) and -55.8% [100 µM] (active)
COc1ccc2cc1Oc1ccc(cc1)CC1c3cc(OC)c(cc3CCN1C)Oc1c(OC)c(OC)cc3c1C(C2)N(C)CC3 (stereo not given) | -46.8% [75 µM] (active) and -87.8% [75 µM] (active)
